# Measured values as given in PubChem BioAssay (NCI).
# About 79,000 compounds went through this panel and 15% of them were active in at least one assay; those are over-represented in the sample as a whole. Unmarked numbers belong to inactive results. Activity calls are given as the source filed them. No stated cut-off is given here; in the data, active means growth inhibition above about 70%; inactive means the rest.
# Legend:
# [1] = NCI Yeast Anticancer Drug Screen. Data for the sgs1 strain (AID 173);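 further: 0% = growth of vehicle-only control cultures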; conditions: S. cerevisiae sgs1 mutant, active compounds read high
# Outline: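 Vehicle-treated cultures served as reference for growth inhibition of a yeast strain altered in DNA damage repair or cell cycle control after compound exposure.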
# [2] = NCI Yeast Anticancer Drug Screen. Data for the mlh1 rad18 strain (AID 175); conditions: S. cerevisiae mlh1 rad18 strain growth inhibition, active compounds read high
# Outline: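 Inhibition values reflect reduced growth of mutant yeast versus vehicle-treated controls following compound exposure; the mutations affect DNA damage repair.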
# [3] = NCI Yeast Anticancer Drug Screen. Data for the wt1 strain (AID 149);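 further: 0% = growth of vehicle-treated wt1 cultures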; conditions: S. cerevisiae wt1 strain (SPY 50644) growth inhibition, active compounds read high
# Outline: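 Measured: growth of wt1 yeast under compound versus vehicle treatment, reported as inhibition.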
# [4] = NCI Yeast Anticancer Drug Screen. Data for the rad50EPP+ strain (AID 151);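 further: 0% = growth of vehicle-treated control cultures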; conditions: S. cerevisiae rad50 mutant strain, active compounds read high
# Outline: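 Genetically defined yeast (rad50EPP+, DNA damage repair alteration) is grown with compound, and inhibition of growth is expressed relative to vehicle-treated controls.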
# [5] = NCI Yeast Anticancer Drug Screen. Data for the mgt1 strain (AID 153); conditions: S. cerevisiae mgt1 mutant growth inhibition, active compounds read high
# Outline: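 In the mgt1 strain, test compounds were added and growth inhibition was determined relative to vehicle-treated controls.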
# [6] = NCI Yeast Anticancer Drug Screen. Data for the rad50 strain (AID 155);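 further: 0% = growth of vehicle-only cultures of the same strain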; conditions: S. cerevisiae rad50 strain growth inhibition, active compounds read high
# Outline: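 Growth of the mutant yeast was measured after compound exposure and referenced to vehicle-treated cultures.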
# [7] = NCI Yeast Anticancer Drug Screen. Data for the mec2-1 strain (AID 157); conditions: S. cerevisiae mec2-1 strain, active compounds read high
# Outline: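 Each compound was tested on mec2-1 yeast, a strain altered in DNA damage repair or cell cycle control. Growth inhibition is reported relative to vehicle.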
# [8] = NCI Yeast Anticancer Drug Screen. Data for the rad14 strain (AID 159);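 further: 0% = growth of vehicle-treated control cultures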; conditions: S. cerevisiae rad14 strain growth inhibition, active compounds read high
# Outline: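 Here, inhibition of yeast growth was measured after compound exposure, using a strain with a genetic defect in DNA damage repair and vehicle-treated cultures as the reference.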
# [9] = NCI Yeast Anticancer Drug Screen. Data for the sgs1 mgt1 strain (AID 161);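 further: 0% = growth of cultures given vehicle only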; conditions: S. cerevisiae sgs1 mgt1 strain, active compounds read high
# Outline: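 Inhibition of yeast growth, normalised to vehicle-treated controls, is reported for a strain bearing genetic alterations in DNA damage repair.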
# [10] = NCI Yeast Anticancer Drug Screen. Data for the CLN2oe strain (AID 163);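 further: 0% = growth of vehicle-only control cultures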; conditions: S. cerevisiae CLN2oe strain, active compounds read high
# Outline: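 First, the altered yeast strain was treated with each compound; second, its growth was measured; finally, inhibition was derived by comparison with vehicle controls.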
# [11] = NCI Yeast Anticancer Drug Screen. Data for the cln2 rad14 strain (AID 165);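 further: 0% = growth equal to vehicle treated cultures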; conditions: S. cerevisiae cln2 rad14 strain, active compounds read high
# Outline: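 Test compounds were added to cln2 rad14 yeast cultures; inhibition of growth was then determined by comparison with vehicle treatment.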
# [12] = NCI Yeast Anticancer Drug Screen. Data for the bub3 strain (AID 167); conditions: S. cerevisiae bub3 mutant strain, active compounds read high
# Outline: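 Whole-cell yeast assay. The mutant strain was incubated with compounds, and growth inhibition was determined by comparison with vehicle-treated cells.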
# [13] = NCI Yeast Anticancer Drug Screen. Data for the wt2 strain (AID 169);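 further: 0% = growth of vehicle-treated yeast cultures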; conditions: S. cerevisiae wt2 strain growth inhibition, active compounds read high
# Outline: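 The panel's yeast strains carry defined changes in DNA repair or cell cycle genes. Each strain is grown with compound, and growth loss is scored relative to vehicle.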
# [14] = NCI Yeast Anticancer Drug Screen. Data for the mlh1 strain (AID 171);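 further: 0% = growth of vehicle-treated control cultures of the same strain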; conditions: S. cerevisiae mlh1 strain growth inhibition, active compounds read high
# Outline: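 Inhibition values reflect reduced yeast growth in the presence of compound, referenced to vehicle controls, using a strain chosen for its alteration in DNA repair or cell cycle control.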
# [15] = NCI Yeast Anticancer Drug Screen. Data for the rad18 strain (AID 177); conditions: S. cerevisiae rad18 mutant growth inhibition, active compounds read high
# Outline: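 Steps: expose repair-mutant yeast to compound; measure growth; express as inhibition relative to vehicle control.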
# [16] = NCI Yeast Anticancer Drug Screen. Data for the rad52 strain (AID 147);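 further: 0% = growth of vehicle-treated control cultures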; conditions: S. cerevisiae rad52 mutant growth inhibition, active compounds read high
# Outline: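 Inhibition of yeast growth, referenced to vehicle controls, was the measured output for a strain with defective DNA damage repair.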
# [17] = at 5.0 µM (retest, dose inferred, filed as 0.5)
# [18] = at 50.0 µM (retest, dose inferred, filed as 5.0)
structure (smiles),measurement,setting,value
COc1ccc(C(NCCNC(c2ccc(OC)c(OC)c2)c2cc3c(cc2O)OCO3)c2cc3c(cc2O)OCO3)cc1OC (centres undefined),growth inhibition,[1]; at 1.2 µM,2%
same,growth inhibition,[1]; at 3.7 µM,0%
same,growth inhibition,[1]; at 11.0 µM,4%
same,growth inhibition,[1]; at 33.0 µM,63%
same,growth inhibition,[1]; at 100.0 µM,99% (active)
same,growth inhibition,[2]; [17],-29%
same,growth inhibition,[2]; [18],34%
same,growth inhibition,[2]; at 50.0 µM,46.6%
O=C1CC(=O)c2ccccc21,growth inhibition,[3]; at 1.2 µM,0%
same,growth inhibition,[3]; at 3.7 µM,-1%
same,growth inhibition,[3]; at 11.0 µM,0%
same,growth inhibition,[3]; at 33.0 µM,5%
same,growth inhibition,[3]; at 100.0 µM,17%
same,growth inhibition,[4]; at 1.2 µM,-3%
same,growth inhibition,[4]; at 3.7 µM,-1%
same,growth inhibition,[4]; at 11.0 µM,6%
same,growth inhibition,[4]; at 33.0 µM,18%
same,growth inhibition,[4]; at 100.0 µM,55%
same,growth inhibition,[5]; at 1.2 µM,-1%
same,growth inhibition,[5]; at 3.7 µM,0%
same,growth inhibition,[5]; at 11.0 µM,1%
same,growth inhibition,[5]; at 33.0 µM,3%
same,growth inhibition,[5]; at 100.0 µM,72% (active)
same,growth inhibition,[6]; at 1.2 µM,4%
same,growth inhibition,[6]; at 3.7 µM,3%
same,growth inhibition,[6]; [17],3%
same,growth inhibition,[6]; at 11.0 µM,-9%
same,growth inhibition,[6]; at 33.0 µM,14%
same,growth inhibition,[6]; [18],69%
same,growth inhibition,[6]; at 50.0 µM,87.4% (active)
same,growth inhibition,[6]; at 100.0 µM,46%
same,growth inhibition,[7]; at 1.2 µM,1%
same,growth inhibition,[7]; at 3.7 µM,2%
same,growth inhibition,[7]; [17],1%
same,growth inhibition,[7]; at 11.0 µM,4%
same,growth inhibition,[7]; at 33.0 µM,10%
same,growth inhibition,[7]; [18],53%
same,growth inhibition,[7]; at 50.0 µM,46.3%
same,growth inhibition,[7]; at 100.0 µM,40%
same,growth inhibition,[8]; at 1.2 µM,0%
same,growth inhibition,[8]; at 3.7 µM,3%
same,growth inhibition,[8]; at 11.0 µM,5%
same,growth inhibition,[8]; at 33.0 µM,12%
same,growth inhibition,[8]; at 100.0 µM,56%
same,growth inhibition,[9]; [17],3%
same,growth inhibition,[9]; [18],12%
same,growth inhibition,[9]; at 50.0 µM,59.7%
same,growth inhibition,[10]; at 1.2 µM,-9%
same,growth inhibition,[10]; at 3.7 µM,-1%
same,growth inhibition,[10]; at 11.0 µM,3%
same,growth inhibition,[10]; at 33.0 µM,1%
same,growth inhibition,[10]; at 100.0 µM,48%
same,growth inhibition,[11]; [17],0%
same,growth inhibition,[11]; [18],57%
same,growth inhibition,[11]; at 50.0 µM,70.5% (active)
same,growth inhibition,[12]; at 1.2 µM,-2%
same,growth inhibition,[12]; at 3.7 µM,-1%
same,growth inhibition,[12]; [17],-4%
same,growth inhibition,[12]; at 11.0 µM,0%
same,growth inhibition,[12]; at 33.0 µM,3%
same,growth inhibition,[12]; [18],6%
same,growth inhibition,[12]; at 50.0 µM,67.9%
same,growth inhibition,[12]; at 100.0 µM,35%
same,growth inhibition,[13]; at 1.2 µM,0%
same,growth inhibition,[13]; at 3.7 µM,8%
same,growth inhibition,[13]; at 11.0 µM,1%
same,growth inhibition,[13]; at 33.0 µM,5%
same,growth inhibition,[13]; at 100.0 µM,37%
same,growth inhibition,[14]; at 1.2 µM,-1%
same,growth inhibition,[14]; at 3.7 µM,0%
same,growth inhibition,[14]; at 11.0 µM,2%
same,growth inhibition,[14]; at 33.0 µM,4%
same,growth inhibition,[14]; at 100.0 µM,65%
same,growth inhibition,[1]; at 1.2 µM,-1%
same,growth inhibition,[1]; at 3.7 µM,2%
same,growth inhibition,[1]; at 11.0 µM,6%
same,growth inhibition,[1]; at 33.0 µM,18%
same,growth inhibition,[1]; at 100.0 µM,57%
same,growth inhibition,[2]; [17],1%
same,growth inhibition,[2]; [18],12%
same,growth inhibition,[2]; at 50.0 µM,70% (active)
same,growth inhibition,[15]; at 1.2 µM,-1%
same,growth inhibition,[15]; at 3.7 µM,2%
same,growth inhibition,[15]; at 11.0 µM,7%
same,growth inhibition,[15]; at 33.0 µM,23%
same,growth inhibition,[15]; at 100.0 µM,74% (active)
CN(CCN(C)Cc1ccccc1)Cc1ccccc1,growth inhibition,[16]; at 1.2 µM,-5%
same,growth inhibition,[16]; at 3.7 µM,8%
same,growth inhibition,[16]; at 11.0 µM,-4%
same,growth inhibition,[16]; at 33.0 µM,19%
same,growth inhibition,[16]; at 100.0 µM,2%
same,growth inhibition,[4]; at 1.2 µM,-13%
same,growth inhibition,[4]; at 3.7 µM,-3%
same,growth inhibition,[4]; at 11.0 µM,-4%
same,growth inhibition,[4]; at 33.0 µM,-22%
same,growth inhibition,[4]; at 100.0 µM,-40%
same,growth inhibition,[5]; at 1.2 µM,-13%
same,growth inhibition,[5]; at 3.7 µM,-4%
same,growth inhibition,[5]; at 11.0 µM,14%
same,growth inhibition,[5]; at 33.0 µM,11%
same,growth inhibition,[5]; at 100.0 µM,58%
same,growth inhibition,[6]; at 1.2 µM,-18%
same,growth inhibition,[6]; at 3.7 µM,-12%
same,growth inhibition,[6]; [17],40%
same,growth inhibition,[6]; at 11.0 µM,-5%
same,growth inhibition,[6]; at 33.0 µM,9%
same,growth inhibition,[6]; [18],79% (active)
same,growth inhibition,[6]; at 50.0 µM,24.5%
same,growth inhibition,[6]; at 100.0 µM,6%
same,growth inhibition,[7]; at 1.2 µM,-33%
same,growth inhibition,[7]; at 3.7 µM,-19%
same,growth inhibition,[7]; [17],45%
same,growth inhibition,[7]; at 11.0 µM,-25%
same,growth inhibition,[7]; at 33.0 µM,-6%
same,growth inhibition,[7]; [18],81% (active)
same,growth inhibition,[7]; at 50.0 µM,12.9%
same,growth inhibition,[7]; at 100.0 µM,2%
same,growth inhibition,[8]; at 1.2 µM,5%
same,growth inhibition,[8]; at 3.7 µM,18%
same,growth inhibition,[8]; at 11.0 µM,18%
same,growth inhibition,[8]; at 33.0 µM,43%
same,growth inhibition,[8]; at 100.0 µM,68%
same,growth inhibition,[9]; [17],-1%
same,growth inhibition,[9]; [18],57%
same,growth inhibition,[9]; at 50.0 µM,51.3%
same,growth inhibition,[11]; [17],16%
same,growth inhibition,[11]; [18],38%
same,growth inhibition,[11]; at 50.0 µM,31.1%
same,growth inhibition,[12]; at 1.2 µM,-31%
same,growth inhibition,[12]; at 3.7 µM,-15%
same,growth inhibition,[12]; [17],14%
same,growth inhibition,[12]; at 11.0 µM,-13%
same,growth inhibition,[12]; at 33.0 µM,9%
same,growth inhibition,[12]; [18],39%
same,growth inhibition,[12]; at 50.0 µM,60.5%
same,growth inhibition,[12]; at 100.0 µM,3%
same,growth inhibition,[13]; at 1.2 µM,-17%
same,growth inhibition,[13]; at 3.7 µM,-9%
same,growth inhibition,[13]; at 11.0 µM,2%
same,growth inhibition,[13]; at 33.0 µM,1%
same,growth inhibition,[13]; at 100.0 µM,14%
same,growth inhibition,[14]; at 1.2 µM,8%
same,growth inhibition,[14]; at 3.7 µM,4%
same,growth inhibition,[14]; at 11.0 µM,12%
same,growth inhibition,[14]; at 33.0 µM,23%
same,growth inhibition,[14]; at 100.0 µM,52%
same,growth inhibition,[1]; at 1.2 µM,-6%
same,growth inhibition,[1]; at 3.7 µM,-10%
same,growth inhibition,[1]; at 11.0 µM,-10%
same,growth inhibition,[1]; at 33.0 µM,10%
same,growth inhibition,[1]; at 100.0 µM,30%
same,growth inhibition,[2]; [17],25%
same,growth inhibition,[2]; [18],72% (active)
same,growth inhibition,[2]; at 50.0 µM,32.3%
same,growth inhibition,[15]; at 1.2 µM,-2%
same,growth inhibition,[15]; at 3.7 µM,14%
same,growth inhibition,[15]; at 11.0 µM,17%
same,growth inhibition,[15]; at 33.0 µM,32%
same,growth inhibition,[15]; at 100.0 µM,35%
